Several values for one entry are separate records, joined by “and”; a condition that tells them apart may be missing. Equal entries are not always repeated. The panel holds about 79,000 compounds, 15% with a hit somewhere; the sample as a whole holds those more often. Unmarked numbers belong to inactive results. No stated cut-off is given here; in the data, active means growth inhibition above about 70%; inactive means the rest.

The experiment is described as follows: NCI Yeast Anticancer Drug Screen. Data for the mlh1 rad18 strain (AID 175). The settings on record: S. cerevisiae mlh1 rad18 strain growth inhibition, stronger effect = higher value; at 50.0 µM unless noted. In short, it runs like this:
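Yeast w/ defined DNA-repair lesions; compound exposure; growth vs vehicle controls → % inhibition.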
With `NNC(=O)CCn1[nH]c(=O)c(Cl)c(Cl)c1=O`, the growth inhibition is 11.4%. As for `Oc1ccc(Br)cc1/C=N/c1nc2ccccc2s1.Oc1ccc(Br)cc1/C=N/c1nc2ccccc2s1.[Cu]`, the growth inhibition was 43.5%.

`COc1ccccc1C(=O)NCC1CCCN2CCCCC12` (stereo not given): the growth inhibition was -45.4%. Under `CCOC(=O)c1nnsc1N/N=C\c1ccc([N+](=O)[O-])cc1` stands 14.3%; under `O=C1OC(=O)C2C3CC(C(Br)C3Br)C12` (stereo not given), 21.5%. The figure for `Cc1ccc(/C=C/C(=O)C(C)CN(C)C)cc1C` (stereo not given) is 9.65%; for `CC(C)(O)CCO` it is -33.1%. Under `CCOC(=O)C/C(O)=C(/C=N/C(=S)NNC(C)=O)C(=O)OCC` stands -8.65%; under `CC1/C(=N\O)CC2C3(C)CCC2(C(C)C(=O)O)C(=O)C13` (stereo not given), 20.6%. Take `COc1nc(NC2OC(CO)C(O)C(O)C2O)c(C(=O)CCl)c(=O)n1C` (stereo not given): the growth inhibition was 4.05%. Consider `C/C(=N/NC(N)=S)c1c(C)[nH]c2ccccc12`, for which the growth inhibition is 0.95%. The figure for `O=C(Nc1ccc(O)cc1)c1ccc([N+](=O)[O-])cc1` is -2.2%; for `CCC(SC(CC)(CC)C(=O)O)C(N)=O` (stereo not given) it is -8.1%. The figure for `Cc1cccc(NC(=O)Nc2ccccc2Cl)n1` is 16.6%; for `c1ccc(N=NC2(c3ccccc3)CC(c3ccccc3)=NN(c3ccccc3)C2NNc2ccccc2)cc1` (stereo not given) it is 31.7%; for `CCCOC(=O)c1ccc(O)cc1.[Cu+2]` it is 12.7%. Under `O=C(O)c1ccccc1SSc1ccccc1C(=O)O` stands 7.85% and 9.6%. In the case of `CN(C)CC1CCCCCC(CN(C)C)C1=O` (stereo not given), the growth inhibition is 16.8% and 12.9%. Take `Cc1ccc(NC(=O)c2c(Br)c(Br)c(Br)c(Br)c2C(=O)O)cc1Cl`: the growth inhibition was -9.25%. Under `O=c1[nH][nH]c2ccccc12` stands 12.2%; under `C=CCN1C(=O)CS/C1=N/NC(=O)C(O)(c1ccccc1)c1ccccc1`, -4.05%. Under `O=C(O)CN(CCO)CCN(CC(=O)O)CC(=O)O.[Fe+2]` stands 2.25%. Under `O=C(O)CNC(=S)SCC(=O)O` stands -19.6%; under `NC(=O)Nc1ccc(/C=C\c2ccnc3ccccc23)cc1`, -9.45%; under `Cc1[nH]c(=O)cc2c1[nH]c1ccccc12`, -1.05%. `CS(=O)CCC1C(=O)OC(C(C)(C)C)N1C(=O)c1ccccc1` (stereo not given): the growth inhibition was -0.4%. Under `O=C(Nc1cccc(I)c1)OCCCl` stands 57.2%. Under `O=c1n(-c2ccccc2)c(=O)n(-c2ccccc2)c(=O)n1-c1ccccc1` stands -14.7%; under `CC(C)OC(=O)/C=C/CCCC1CCCCC1`, -15.2%. For the compound `Oc1cc2c(cc1-c1cc3c(cc1O)OCO3)OCO2`, the growth inhibition is 0.55%.

For the compound `CN1OC(=O)OC(C)(c2ccccc2)C1=O` (stereo not given), the growth inhibition was -0.05%. The figure for `COc1ccc(-c2nc(Sc3c([N+](=O)[O-])ncn3C)n[nH]2)cc1` is -6.6%; for `Cc1cc(C(=O)O)cc(C)c1N(C)C=O` it is 4.45%. The figure for `CCOC(OCC)C1(C)CC=CCC1` (stereo not given) is 6.4%; for `CN(C)c1cccc2ccccc12` it is 18.9%. As to `CC1(CO)COC(C)(C)OC1`, the growth inhibition was 13.6%.

As for `COC(=O)C(CCCCCCCC(C(=O)OC)c1nc2n(c1O)C(=N)N=N2)c1nc2n(c1O)C(=N)N=N2` (stereo not given), the growth inhibition is 4.75%.

For the compound `CN1C(=O)OC2OC(C)(c3ccc(S(=O)(=O)c4ccccc4)cc3)C(=O)CC21` (stereo not given), the growth inhibition is 2.25%.

In the case of `CC1(C)OC2OC3C(O)C(=O)OC3C2O1` (stereo not given), the growth inhibition is -7.1%. The figure for `N#Cc1cccc2c1Nc1ccccc1S2` is -19.9%.

The values are drawn from PubChem BioAssay (NCI).
